High-throughput results as filed in PubChem.
Sampled rows, rich in hits. Any-hit rate of the full collection: about 4.1%.
AmpC inh detg: qHTS Inhibitors of AmpC Beta-Lactamase (assay with detergent); 370,000 tested, 0.041% active; P00811; AmpC hydrolysis of nitrocefin, absorbance 480 nm, 0.01% Triton; AID 485294, 2010; Potency, µM (series often up to 114 µM), without a hit: at the highest dose activity change, negative = inhibition, actives largely listed as inhibitors;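 further: 0% = no-compound wells and -100% = no-enzyme wells; nearly all actives have a fitted effect of over 25% in size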
Target sequence (P00811 whole entry, looked up): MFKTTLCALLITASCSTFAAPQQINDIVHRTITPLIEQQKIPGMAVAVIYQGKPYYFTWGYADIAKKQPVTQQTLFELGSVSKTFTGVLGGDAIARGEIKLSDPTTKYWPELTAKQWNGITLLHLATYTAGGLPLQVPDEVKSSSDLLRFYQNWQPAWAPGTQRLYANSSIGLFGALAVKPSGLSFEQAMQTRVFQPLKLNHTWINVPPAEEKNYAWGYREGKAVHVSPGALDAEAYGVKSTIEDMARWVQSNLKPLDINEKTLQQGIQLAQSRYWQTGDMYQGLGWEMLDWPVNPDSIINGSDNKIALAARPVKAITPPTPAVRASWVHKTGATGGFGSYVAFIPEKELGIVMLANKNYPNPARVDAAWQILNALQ
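20 mM phosphate pH 7.0 + 0.01% (detergent screen) or 0.0001% Triton X-100; 5.3 nM AmpC reagent; cpd preinc 15 min RT; nitrocefin (800 uM stock) to start; A480 q20 s × 4 min; Activity was normalised to no-enzyme and no-compound control wells.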
AMA1 RON2 block: qHTS for Inhibitors of AMA1-RON; Towards Development of Antimalarial Drug Lead: Primary Screen; Plasmodium falciparum AMA1 (3D7) - RON2 peptide interaction; AlphaScreen AMA1-biotinylated RON2 peptide binding; Potency, µM (top dose mostly 58.2 µM), inactives show top-dose activity change, negative = inhibition, actives largely listed as inhibitors; 360,000 tested, 0.2% active; AID 720542, 2013;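 further: 0% = vehicle wells and -100% = peptide control; nearly all actives have a fitted effect of over 45% in size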
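AMA1 (3D7) with his tag at 25 nM final met compounds first, then biotinylated RON2 peptide at 25 nM; detection used donor plus acceptor beads, 10 µg/mL apiece, read by AlphaScreen after 30 min at room temperature.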
Sm TGR block: qHTS Assay for the Inhibitors of Schistosoma Mansoni Peroxiredoxins; 360,000 tested, 3% active; purified TGR, DTNB reduction, TNB absorbance 405 nm; Potency, µM (highest dose often 114 µM), without a hit: top-dose activity change, negative = inhibition, usual class: inhibitors; further: nearly all actives have a fitted effect of over 60% in size
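Kinetic colorimetric format: TGR-catalysed, NADPH-driven DTNB reduction monitored via TNB absorbance. Enzyme dispensed at 20 nM; compound exposure 15 min at room temperature before reaction start.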
AmpC inh no detg: qHTS Inhibitors of AmpC Beta-Lactamase (assay without detergent) | P00811 | AmpC nitrocefin hydrolysis, absorbance 480 nm, 0.0001% Triton | Potency, µM (doses to about 57.1 µM), inactives show at the highest dose activity change, negative = inhibition, most hits filed as inhibitors | 330,000 tested, 0.52% active | AID 485341, 2010;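 further: plate controls were no compound for no effect and no enzyme for full effect; nearly all actives have a fitted effect of over 20% in size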
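AmpC (5.3 nM in the dispensed reagent) in 20 mM phosphate pH 7.0 with 0.01% (detergent screen) or 0.0001% Triton X-100 was preincubated with compounds for 15 min at room temperature. Nitrocefin was then added from an 800 uM solution, and hydrolysis was followed at 480 nm.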
FMDV inh: High Throughput Screening for Foot and Mouth Disease Virus Antivirals | FMDV antiviral cell-based qHTS | Potency, µM (titrated, usually from 57.9 µM), for the others: at the top dose activity change, negative = inhibition, actives largely listed as inhibitors | 410,000 tested, 1.2% active; calls by dose curve; tested in HEK293T cells; further: read-out not given here; nearly all actives have a fitted effect of over 45% in size
Starred values were filed as active, the others as inactive; u = inconclusive; x = no result shown. Unless noted, the call rests on the fitted dose curve; in most records, active means well fitted curve in the direction sought with a large enough effect; inconclusive means small, poorly fitted or top-dose-only effect, or another doubt; inactive means no such curve, though single readings can be large; an effect the other way counts as inactive or inconclusive. Unless noted, on the % scale 0 is the no-effect control and ±100 the full control effect; potency means the concentration at half of the fitted maximal effect.

SMILES	AmpC inh detg	AMA1 RON2 block	Sm TGR block	AmpC inh no detg	FMDV inh
O=C(N/N=C/c1ccncc1)c1ccccc1[N+](=O)[O-]	u	19%	-11%	-24%	0%
COc1ccc(NC(=O)CSc2nnc(-c3cccc(O)c3)o2)cc1	6%	6%	2%	-26%	15%
COc1ccc(C(=O)Nc2ccc(S(=O)(=O)NCc3ccco3)cc2)cc1OC	-18%	-15%	0%	-11%	60%
CCCn1c(SCC(=O)NCc2ccco2)nnc1C(C)C	-14%	7%	u	36%	-10%
CCCCc1c(C)c(C#N)c2nc3ccccc3n2c1Cl	2%	x	3.5µM*	-10%	x
NS(=O)(=O)c1ccc(CCNC(=O)CCCCCn2c(=S)[nH]c3ccc(Br)cc3c2=O)cc1	u	76%	-13%	18µM*	u
CCCN1C(=O)c2[nH]nc(-c3ccc(F)cc3)c2C1c1ccc(O)c(OCC)c1 (stereo not given)	20%	x	1%	x	-25%
Cc1ccc(Oc2nc3c(c(=O)n(Cc4ccccc4F)c(=O)n3C)n2C)cc1	-12%	-13%	8%	-23%	20µM*
CCOC(=O)Cc1csc(NC(=O)CSc2ncnc3c2cnn3-c2ccc(OC)cc2)n1	-13%	4%	-3%	-18%	22µM*
O=c1[nH]nc(CNc2ccc(O)cc2)c2ccccc12	0%	-24%	35µM*	-35%	-12%
CCOC(=O)C1=C[C@@H](CC)N(S(=O)(=O)c2ccc(C)cc2)[C@H]1c1cccc(Cl)c1	x	8%	x	x	u
COC(=O)C1C(=O)c2c([nH]c(C(=O)OC3CCCCC3)c2C)CC1C (stereo not given)	-12%	-8%	-19%	-27%	46%
COc1ccccc1NC(=S)NC(=O)CCc1ccccc1	3%	25%	4.5µM*	-47%	-12%
COC(=O)c1c(S(C)(=O)=O)nc(-c2ccccc2)[nH]c1=O	-7%	3%	25µM*	-13%	-18%
O=C(CCl)N1CCN(S(=O)(=O)c2ccc3c(c2)CCC3)CC1	-7%	-5%	5µM*	-9%	20µM*
Cc1cc(Br)cc(C)c1NC(=O)c1sc2ncn(Cc3cccc(F)c3)c(=O)c2c1C	9%	x	0%	x	-24%
Cc1ccc(CN(C(=O)COc2ccccc2Cl)c2ccccn2)o1	23%	x	40µM*	x	66%
COc1ccc(Nc2nc3ccc(C)cc3nc2-n2nc(C)cc2C)cc1Cl	8%	x	7%	x	-9%
Cc1ccc(N2C(=O)NC(=O)/C(=C/c3cnn(-c4ccc(C)cc4)c3)C2=O)cc1	-12%	-13%	-24%	-10%	u
Cc1[nH][nH]c(=O)c1C(c1ccc(-c2ccc(F)cc2)o1)c1c(C)[nH][nH]c1=O	5%	-4%	32µM*	-25%	-28%
OC1(c2cccnc2)CCN(Cc2ccc3c(c2)CN(Cc2cccc(F)c2F)CCO3)CC1	x	x	x	x	-13%
Cc1cc(SCC(=O)NC(=O)NCc2ccco2)nc2ccccc12	-5%	-10%	40µM*	-33%	-29%
O=C(CCN1CCCCCC1)c1ccccc1	-4%	4%	0%	-27%	2%
CN(C)S(=O)(=O)c1cccc(NC(=O)c2cc(-c3cccs3)nc3ccccc23)c1	u	4%	-1%	-28%	-19%
COC(=O)c1sccc1S(=O)(=O)N1CCN(c2ccccc2OC)CC1	19%	x	4%	x	-18%
Cc1cccc([C@@H]2C[C@H]3CN(Cc4cccc(Cl)c4)C(=O)[C@]34CCCN24)n1	-2%	1%	28µM*	81%	-13%
O=[N+]([O-])c1cc(-c2nc(-c3cccnc3)no2)ccc1NCc1ccccc1	-5%	x	-2%	x	-22%
